These results are taken from ChEMBL document CHEMBL1961873, “Compounds: GSK PKIS; Assays: Nanosyn kinase panel” (2012).

Several values for one entry are separate records, joined by “and”; a condition that tells them apart may be missing. Equal entries are not always repeated.

The first assay deals with Maternal embryonic leucine zipper kinase (Homo sapiens) (UniProt Q14680). Particulars: at 0.1 µM.
Sequence of Maternal embryonic leucine zipper kinase (Homo sapiens) (Q14680 whole entry, looked up): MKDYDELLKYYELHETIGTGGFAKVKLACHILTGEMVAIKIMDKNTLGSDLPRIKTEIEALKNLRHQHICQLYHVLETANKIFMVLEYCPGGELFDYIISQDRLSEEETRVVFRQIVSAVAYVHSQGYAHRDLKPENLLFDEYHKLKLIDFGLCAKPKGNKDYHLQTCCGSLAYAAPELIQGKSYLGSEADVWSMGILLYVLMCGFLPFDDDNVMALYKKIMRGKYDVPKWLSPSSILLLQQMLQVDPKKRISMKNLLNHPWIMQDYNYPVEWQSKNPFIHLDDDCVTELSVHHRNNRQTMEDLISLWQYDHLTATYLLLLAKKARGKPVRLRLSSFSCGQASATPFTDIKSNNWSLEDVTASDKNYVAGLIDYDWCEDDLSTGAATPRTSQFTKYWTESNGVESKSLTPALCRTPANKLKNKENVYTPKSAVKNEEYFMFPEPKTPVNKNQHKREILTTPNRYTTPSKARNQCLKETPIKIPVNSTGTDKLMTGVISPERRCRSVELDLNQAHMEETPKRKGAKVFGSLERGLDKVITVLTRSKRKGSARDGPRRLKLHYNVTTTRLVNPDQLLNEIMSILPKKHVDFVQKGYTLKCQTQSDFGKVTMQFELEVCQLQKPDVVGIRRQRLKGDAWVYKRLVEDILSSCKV
As a reminder, the inhibition is the drop in the measured response relative to a control, in per cent. For `CCCNc1cccc(-n2ncc3c(N/N=C/c4ccncc4)ncnc32)c1`, the inhibition was -0.14%.

For the compound `CC1=C(C(=O)Nc2ccc3[nH]nc(C)c3c2)C(c2ccc(C(F)(F)F)cc2)CC(=O)N1` (configuration not stated), the inhibition stood at 3.65%.

Regarding `CN1CCC(C(=O)Nc2n[nH]c3nc(-c4ccc(O)cc4)c(Br)cc23)CC1`, the inhibition was 3.6% and 2.34%.

With `Cc1cc(O)cc(C)c1/C=C/c1cncc(C(=O)OC(C)(C)C)c1`, the inhibition was 3.07%.

Take `CN1CCN(Cc2ccc(-c3cc4ncnc(Nc5ccc(OCc6cccc(F)c6)c(Cl)c5)c4s3)o2)CC1`: the inhibition is 4.83% and 3.2%.

The next assay has the same target. Particulars: at 1 µM.
With `FC(F)(F)CNc1nccc(-c2cnn3ncccc23)n1`, the inhibition is 27.5%.

In the case of `CCOc1ccc2c(-c3ccnc(Nc4cc(OC)cc(C(F)(F)F)c4)n3)cnn2n1`, the inhibition was 10.3%.

Regarding `CCS(=O)(=O)c1ccc(OC)c(Nc2ncc(-c3cccc(C(C)=O)c3)o2)c1`, the inhibition stood at 7.46%.

On to `CS(=O)(=O)CCNCc1ccoc1-c1ccc2ncnc(Nc3ccc(OCc4ccccc4)cc3)c2c1`, for which the inhibition was -0.61%.

With `NS(=O)(=O)c1cccc(N/C=C2\C(=O)Nc3ccccc32)c1`, the inhibition came out at 19%.

Take `CCn1c(-c2nonc2N)nc2cncc(C(=O)NCCNC)c21`: the inhibition was found to be 61.2%.

Turning to `CS(=O)(=O)CCNCc1ccc(-c2ccc3ncnc(Nc4ccc(OCc5cccc(C(F)(F)F)c5)cc4)c3c2)o1`, the inhibition came out at 11.4%.

Take `COc1cc(N2CCN(C(C)C)CC2)ccc1Nc1nc(Nc2cccc(F)c2C(=O)O)c2cc[nH]c2n1`: the inhibition stood at 7.68%.

In the case of `O=C(O[C@H]1CN[C@H](C#Cc2cc3ncnc(Nc4ccc5c(cnn5Cc5ccccc5)c4)c3s2)C1)N1CCOCC1`, the inhibition was -1.35%.

With `CS(=O)(=O)Nc1ccc(-c2cc(-c3ccccc3)cc(C(N)=O)c2N)cc1`, the inhibition came to 7.77%.

On to `CCS(=O)(=O)c1ccc(OC)c(Nc2ncc(-c3cccc(F)c3)o2)c1`, for which the inhibition amounted to 15.4%.

With `O=C1Nc2ccccc2/C1=C1\CCc2cc(O)ccc21`, the inhibition amounted to 56.8%.

For the compound `Cc1ccc(-c2cc3c(NC(=O)C4CC4)ncnc3o2)cc1`, the inhibition came out at 4.56%.

As to `CS(=O)(=O)Nc1ccc(-c2ccc3c(NC(=O)C4CC4)n[nH]c3c2)cc1`, the inhibition is 3.47%.

Regarding `Cn1c(-c2nonc2N)nc2cnccc21`, the inhibition was determined as 22.1%.

As to `COc1cccc(-n2ncc3c(N/N=C/c4ccc(C(=O)NCCN(C)C)cc4)ncnc32)c1`, the inhibition worked out at 11.5%.

As for `O=C(Nc1n[nH]c2nnc(-c3cccnc3)cc12)C1CC1`, the inhibition amounted to 1.48%.

Consider `COC(=O)Nc1nc2ccc(Oc3ccc(NC(=O)Nc4cc(C(F)(F)F)ccc4F)cc3)cc2s1`, for which the inhibition came out at 3.51%.

With `NC(=O)c1ccc2c(-c3ccnc(NCCCO)n3)c(-c3ccc(F)cc3)nn2c1`, the inhibition was 6.85%.

Regarding `NS(=O)(=O)c1ccc(N/N=C2\C(=O)Nc3ccc(C(=O)NCc4ccncc4)cc32)cc1`, the inhibition is 90.6%.

For `CNC(=O)c1ncccc1Nc1nc(Nc2cc3c(cc2OC)CCCN3C(=O)CN(C)C)nc2[nH]ccc12`, the inhibition was found to be 18.2%.

Take `COc1ccccc1-c1cc(/C=C2\C(=O)Nc3ncc(Br)cc32)cc(Br)c1O`: the inhibition was 8.21%.

For the compound `CN(C)CCNC(=O)Nc1ccc(N(C)c2ccnc(Nc3ccc(CS(C)(=O)=O)cc3)n2)cc1`, the inhibition is 16.1%.

Regarding `CS(=O)(=O)CCNCc1ccc(-c2ccc3ncnc(Nc4ccc(OCc5ccccc5)cc4)c3c2)o1`, the inhibition amounted to 3.76%.

As to `COC(=O)Nc1nc2cc(Oc3ccc(NC(=O)Nc4ccccc4)cc3)ccc2[nH]1`, the inhibition is 2.1%.

Turning to `O=C(O[C@H]1CN[C@H](C#Cc2cc3ncnc(Nc4ccc(OCc5cccc(F)c5)c(Cl)c4)c3s2)C1)N1CCOCC1`, the inhibition came to 4.67%.

Consider `CCCNc1cccc(-n2ncc3c(N/N=C/c4ccncc4)ncnc32)c1`, for which the inhibition is 3.93%.

For `CC1=C(C(=O)Nc2ccc3[nH]nc(C)c3c2)C(c2ccc(C(F)(F)F)cc2)CC(=O)N1` (configuration not stated), the inhibition stood at 18%.

As to `CN1CCC(C(=O)Nc2n[nH]c3nc(-c4ccc(O)cc4)c(Br)cc23)CC1`, the inhibition was 11.7% and 8.84%.

Consider `Cc1cc(O)cc(C)c1/C=C/c1cncc(C(=O)OC(C)(C)C)c1`, for which the inhibition worked out at 5.89%.

Turning to `CN1CCN(Cc2ccc(-c3cc4ncnc(Nc5ccc(OCc6cccc(F)c6)c(Cl)c5)c4s3)o2)CC1`, the inhibition was 6.62% and 9.42%.

The target of another assay is MAP kinase-interacting serine/threonine-protein kinase 1 (Homo sapiens) (UniProt Q9BUB5). The settings on record: at 0.1 µM.
Sequence of MAP kinase-interacting serine/threonine-protein kinase 1 (Homo sapiens) (Q9BUB5 whole entry, looked up): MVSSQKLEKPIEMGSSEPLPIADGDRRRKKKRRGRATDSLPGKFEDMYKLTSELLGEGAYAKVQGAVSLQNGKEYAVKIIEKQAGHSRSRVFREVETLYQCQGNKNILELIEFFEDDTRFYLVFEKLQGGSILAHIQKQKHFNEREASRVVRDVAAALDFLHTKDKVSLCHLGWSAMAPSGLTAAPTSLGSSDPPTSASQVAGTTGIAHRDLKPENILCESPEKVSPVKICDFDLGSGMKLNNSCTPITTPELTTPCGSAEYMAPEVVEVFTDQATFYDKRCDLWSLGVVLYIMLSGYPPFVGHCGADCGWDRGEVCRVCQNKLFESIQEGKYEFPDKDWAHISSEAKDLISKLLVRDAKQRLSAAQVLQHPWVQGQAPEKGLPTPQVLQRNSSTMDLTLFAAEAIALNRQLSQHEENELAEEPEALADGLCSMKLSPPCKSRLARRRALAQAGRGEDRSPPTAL
As to `FC(F)(F)CNc1nccc(-c2cnn3ncccc23)n1`, the inhibition was 4.07%.

Take `CCOc1ccc2c(-c3ccnc(Nc4cc(OC)cc(C(F)(F)F)c4)n3)cnn2n1`: the inhibition was determined as 4.65%.

In the case of `CCS(=O)(=O)c1ccc(OC)c(Nc2ncc(-c3cccc(C(C)=O)c3)o2)c1`, the inhibition was 3.04%.

As to `CS(=O)(=O)CCNCc1ccoc1-c1ccc2ncnc(Nc3ccc(OCc4ccccc4)cc3)c2c1`, the inhibition is 2%.

Regarding `NS(=O)(=O)c1cccc(N/C=C2\C(=O)Nc3ccccc32)c1`, the inhibition was found to be 2.36%.

For the compound `CCn1c(-c2nonc2N)nc2cncc(C(=O)NCCNC)c21`, the inhibition came to 2.94%.

As to `CS(=O)(=O)CCNCc1ccc(-c2ccc3ncnc(Nc4ccc(OCc5cccc(C(F)(F)F)c5)cc4)c3c2)o1`, the inhibition was 2.34%.

On to `COc1cc(N2CCN(C(C)C)CC2)ccc1Nc1nc(Nc2cccc(F)c2C(=O)O)c2cc[nH]c2n1`, for which the inhibition turned out to be 3.1%.

As for `O=C(O[C@H]1CN[C@H](C#Cc2cc3ncnc(Nc4ccc5c(cnn5Cc5ccccc5)c4)c3s2)C1)N1CCOCC1`, the inhibition came out at 1.01%.

As to `CS(=O)(=O)Nc1ccc(-c2cc(-c3ccccc3)cc(C(N)=O)c2N)cc1`, the inhibition turned out to be 1.45%.

On to `CCS(=O)(=O)c1ccc(OC)c(Nc2ncc(-c3cccc(F)c3)o2)c1`, for which the inhibition is 3.79%.

Regarding `O=C1Nc2ccccc2/C1=C1\CCc2cc(O)ccc21`, the inhibition is 3.12%.

Turning to `Cc1ccc(-c2cc3c(NC(=O)C4CC4)ncnc3o2)cc1`, the inhibition came out at 1.56%.

As to `CS(=O)(=O)Nc1ccc(-c2ccc3c(NC(=O)C4CC4)n[nH]c3c2)cc1`, the inhibition is 2.36%.

For the compound `Cn1c(-c2nonc2N)nc2cnccc21`, the inhibition was 3.39%.

`COc1cccc(-n2ncc3c(N/N=C/c4ccc(C(=O)NCCN(C)C)cc4)ncnc32)c1`: the inhibition amounted to 39.4%.

In the case of `O=C(Nc1n[nH]c2nnc(-c3cccnc3)cc12)C1CC1`, the inhibition was found to be 0.68%.

Consider `COC(=O)Nc1nc2ccc(Oc3ccc(NC(=O)Nc4cc(C(F)(F)F)ccc4F)cc3)cc2s1`, for which the inhibition turned out to be 4.79%.

With `NC(=O)c1ccc2c(-c3ccnc(NCCCO)n3)c(-c3ccc(F)cc3)nn2c1`, the inhibition was determined as 4.56%.

For `NS(=O)(=O)c1ccc(N/N=C2\C(=O)Nc3ccc(C(=O)NCc4ccncc4)cc32)cc1`, the inhibition came out at 2.18%.

In the case of `CNC(=O)c1ncccc1Nc1nc(Nc2cc3c(cc2OC)CCCN3C(=O)CN(C)C)nc2[nH]ccc12`, the inhibition is 2.12%.

On to `COc1ccccc1-c1cc(/C=C2\C(=O)Nc3ncc(Br)cc32)cc(Br)c1O`, for which the inhibition turned out to be 4.21%.

With `CN(C)CCNC(=O)Nc1ccc(N(C)c2ccnc(Nc3ccc(CS(C)(=O)=O)cc3)n2)cc1`, the inhibition worked out at 1.51%.

Take `CS(=O)(=O)CCNCc1ccc(-c2ccc3ncnc(Nc4ccc(OCc5ccccc5)cc4)c3c2)o1`: the inhibition was 2.89%.

On to `COC(=O)Nc1nc2cc(Oc3ccc(NC(=O)Nc4ccccc4)cc3)ccc2[nH]1`, for which the inhibition was 3%.

Take `O=C(O[C@H]1CN[C@H](C#Cc2cc3ncnc(Nc4ccc(OCc5cccc(F)c5)c(Cl)c4)c3s2)C1)N1CCOCC1`: the inhibition turned out to be 4.6%.

As to `CCCNc1cccc(-n2ncc3c(N/N=C/c4ccncc4)ncnc32)c1`, the inhibition came to 31.2%.

On to `CC1=C(C(=O)Nc2ccc3[nH]nc(C)c3c2)C(c2ccc(C(F)(F)F)cc2)CC(=O)N1` (configuration not stated), for which the inhibition was 3.53%.

For the compound `CN1CCC(C(=O)Nc2n[nH]c3nc(-c4ccc(O)cc4)c(Br)cc23)CC1`, the inhibition is 55.1% and 58%.

Take `Cc1cc(O)cc(C)c1/C=C/c1cncc(C(=O)OC(C)(C)C)c1`: the inhibition came to 4.59%.

Consider `CN1CCN(Cc2ccc(-c3cc4ncnc(Nc5ccc(OCc6cccc(F)c6)c(Cl)c5)c4s3)o2)CC1`, for which the inhibition is 3.21% and 7.2%.
